Mtb betalactam = beta-lactam sensitization of Mtb H37Rv, H37Rv; M. tuberculosis H37Rv growth with meropenem, percent inhibition; inhibition, % at 25 µM; 330,000 tested, 0.27% active; call rule not given here;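 note: growth measured after seven days incubation then overnight dye step; 0% = bacteria only wells and 100% = bacteria with antibiotic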
RecA splice inh = Mtb RecA intein splicing inhibitors, primary screen, biochemical, fluorescence, HTS; Protein RecA (Mycobacterium tuberculosis (strain ATCC 25618 / H37Rv)), P9WHJ3; cell-free RecA intein splicing; inhibition, % (test concentration not listed); 290,000 tested, 0.75% active; in the data active = inhibition above about 30%;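 note: 0% = vehicle wells and 100% = reference inhibitor control wells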
Rv3671c inh = Rv3671c serine protease inhibitors, primary screen, biochemical, fluorescence polarization, M. tuberculosis H37Rv; AID 2606, 2010; 320,000 tested, 0.048% active; inhibition, % at 5.96 µM; in the data active = inhibition above about 38%;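 note: extracellular domain of Rv3671c used as enzyme; 0% = enzyme with DMSO and 100% = no enzyme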
Target sequence (P9WHR9 whole entry, looked up, the tested form may be a part): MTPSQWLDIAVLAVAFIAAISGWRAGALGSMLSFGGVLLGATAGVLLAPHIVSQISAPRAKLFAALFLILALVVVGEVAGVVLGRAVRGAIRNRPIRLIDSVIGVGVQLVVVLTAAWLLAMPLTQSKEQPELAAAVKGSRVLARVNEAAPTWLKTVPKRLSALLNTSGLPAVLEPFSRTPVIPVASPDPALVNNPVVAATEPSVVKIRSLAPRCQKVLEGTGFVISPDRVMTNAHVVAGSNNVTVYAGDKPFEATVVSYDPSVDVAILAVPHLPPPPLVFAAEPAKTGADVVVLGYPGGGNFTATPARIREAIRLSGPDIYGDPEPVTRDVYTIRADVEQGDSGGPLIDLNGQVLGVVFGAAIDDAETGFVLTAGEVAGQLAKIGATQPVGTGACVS
GDH-TPI counter-1 = GDH-TPI coupling enzyme inhibitors, primary screen, artefact control for M. tuberculosis FBA inhibitor project, biochemical, absorbance, full deck | 360,000 tested, 1.2% active | AID 588335, 2011 | inhibition, % at 4.8 µM | GDH-TPI coupled enzyme counterscreen, NADH absorbance; in the data active = inhibition above about 30%;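 note: 0% = DMSO wells and 100% = wells lacking the enzyme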
FBA Mtb inh = Mtb FBA enzyme inhibitors, primary screen, biochemical, fluorescence, strain H37Rv | inhibition, % at 1 µM | purified M. tuberculosis FBA, fluorescence read-out | AID 588726, 2011 | 360,000 tested, 2.3% active | Fructose-bisphosphate aldolase (Mycobacterium tuberculosis (strain ATCC 25618 / H37Rv)), …;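 note: 0% = vehicle and 100% = reference inhibitor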
Mtb UGM inh = M. tuberculosis UGM enzyme inhibitors, primary screen, biochemical, fluorescence polarization, single point | 320,000 tested, 0.06% active | purified UGM, fluorescence polarization probe displacement | inhibition, % at 10 µM | UDP-galactopyranose mutase (Mycobacterium tuberculosis (strain ATCC 25618 / H37Rv)), …; in the data active = inhibition above about 10%, passing the limit was not always enough
Mtb FBA confirm = M. tuberculosis aldolase blockers, biochemical, fluorescence, strain H37Rv, confirmation. 5,600 tested, 78% active. purified M. tuberculosis FBA, fluorescence read-out. inhibition, % at 1 µM. shares compounds with FBA Mtb inh. AID 651616, 2012;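 note: 0% = vehicle wells and 100% = reference inhibitor wells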
GDH-TPI counter-2 = GDH-TPI coupling enzyme inhibitors, artefact control for M. tuberculosis FBA inhibitor project, biochemical, fluorescence, high throughput; inhibition, % at 1 µM; GDH-TPI coupled enzyme counterscreen; 5,600 tested, 81% active; shares compounds with FBA Mtb inh; in the data active = inhibition above about 10%
An asterisk follows results filed as active. Rows were chosen to be rich in hits. Some 4% of all compounds tested hit in one or more screens of this group. Cut-off read from the data, not from the text of the source, unless noted: active = inhibition above about 27%; inactive = the rest.

Cc1ccc(OCC(=O)NCc2cccs2)cc1 was read as Mtb betalactam 10, RecA splice inh 1, Rv3671c inh -8, GDH-TPI counter-1 -4, FBA Mtb inh -2 and Mtb UGM inh -2.
O=C(NN1C(=O)c2ccccc2NC1c1ccccn1)c1ccccc1 (stereo not drawn) was read as Mtb betalactam 10, RecA splice inh 2, Rv3671c inh -2, GDH-TPI counter-1 2, FBA Mtb inh 8 and Mtb UGM inh -1.
For C=CCNC(=S)N/N=C/c1ccc(-c2ccc(OC)cc2)o1 the results were Mtb betalactam -1, RecA splice inh 3, Rv3671c inh 2, GDH-TPI counter-1 14, FBA Mtb inh 29*, Mtb UGM inh -1, Mtb FBA confirm -6 and GDH-TPI counter-2 -6.
CCc1nc2sc(C#N)c(N)c2c2c1CCCC2 was read as Mtb betalactam 3, RecA splice inh 0, Rv3671c inh -1, GDH-TPI counter-1 10, FBA Mtb inh 49*, Mtb UGM inh 1, Mtb FBA confirm active and GDH-TPI counter-2 171*.
COc1ccc(-c2nc(NC(=O)CSc3nnc(C)s3)ns2)cc1 was read as Mtb betalactam 33, RecA splice inh 1, Rv3671c inh -2, GDH-TPI counter-1 10, FBA Mtb inh 41*, Mtb UGM inh 1, Mtb FBA confirm 5 and GDH-TPI counter-2 -4.
Screening CN(C)Cc1ccccc1Sc1ccc(O)cc1O returned Mtb betalactam 2, RecA splice inh -6, Rv3671c inh 1, GDH-TPI counter-1 11, FBA Mtb inh -1 and Mtb UGM inh 0.
`COCCCn1c(N)c(C(=O)Nc2ccccc2)c2nc3ccccc3nc21` gave Mtb betalactam 7, RecA splice inh 1, Rv3671c inh 5, GDH-TPI counter-1 -1, FBA Mtb inh 4 and Mtb UGM inh 2.
`Cc1ccccc1C(=O)NC1CCN(CC(=O)Nc2ccc3c(c2)OCO3)CC1` gave Mtb betalactam -5, RecA splice inh 2, Rv3671c inh 0, GDH-TPI counter-1 -5, FBA Mtb inh -3 and Mtb UGM inh 1.
Screening CCn1cc(C(=O)NCc2ccncc2)c(=O)c2cc(F)c(N3CCN(C(=O)c4ccco4)CC3)cc21 returned Mtb betalactam 9, RecA splice inh -2, Rv3671c inh -8, GDH-TPI counter-1 9, FBA Mtb inh 42*, Mtb UGM inh -2, Mtb FBA confirm 35* and GDH-TPI counter-2 22*.
Screening CCOC(=O)CC(=O)CSc1nc(-c2cccnc2)ccc1C#N returned Mtb betalactam 5, RecA splice inh -34, Rv3671c inh -12, GDH-TPI counter-1 26, FBA Mtb inh 38*, Mtb UGM inh -2, Mtb FBA confirm active and GDH-TPI counter-2 active.
`CCCn1nc2cc(C(=O)NC3CCCc4ccccc43)ccc2c1OCC` (stereo not drawn) gave Mtb betalactam 4, RecA splice inh 5, Rv3671c inh -3, GDH-TPI counter-1 -8, FBA Mtb inh 56*, Mtb UGM inh 1, Mtb FBA confirm 137* and GDH-TPI counter-2 99*.
For Cc1ccccc1OCC(=O)OCC(=O)NCc1ccc2c(c1)OCO2 the results were Mtb betalactam 1, Rv3671c inh 3, GDH-TPI counter-1 -1, FBA Mtb inh 0 and Mtb UGM inh 0.
For O=C(NC1CC1)c1ccc2c(c1)N(Cc1ccc(Cl)cc1)CCS2 the results were Mtb betalactam 3, RecA splice inh 3, Rv3671c inh 7, GDH-TPI counter-1 7, FBA Mtb inh 106*, Mtb UGM inh 3, Mtb FBA confirm 54* and GDH-TPI counter-2 48*.
For NS(=O)(=O)c1ccc(CCNC(=O)CSCc2ccccc2)cc1 the results were Mtb betalactam 1, RecA splice inh -5, Rv3671c inh 3, GDH-TPI counter-1 1, FBA Mtb inh 0 and Mtb UGM inh 0.
For Cc1ccc(-c2cc(C)nc3nc(N)nn23)cc1 the results were Mtb betalactam -6, Rv3671c inh 4, GDH-TPI counter-1 17, FBA Mtb inh 83*, Mtb UGM inh 2, Mtb FBA confirm 61* and GDH-TPI counter-2 51*.
`COc1cc(C2C(C#N)=C(N)Oc3n[nH]c(-c4ccncc4)c32)cc(OC)c1OC` (stereo not drawn) gave Mtb betalactam -2, RecA splice inh -4, Rv3671c inh -8, GDH-TPI counter-1 4, FBA Mtb inh 2 and Mtb UGM inh 3.
Screening CC(C)C1C(C#N)=C(N)Oc2n[nH]c(-c3cccs3)c21 (stereo not drawn) returned Mtb betalactam -6, RecA splice inh 15, Rv3671c inh -8, GDH-TPI counter-1 -1, FBA Mtb inh 1 and Mtb UGM inh -1.
For COC(=O)C1=CN(Cc2cccs2)C=C(C(=O)OC)C1c1cccc(O)c1 the results were Mtb betalactam 4, RecA splice inh -203, Rv3671c inh 2, GDH-TPI counter-1 2, FBA Mtb inh 85*, Mtb UGM inh 0, Mtb FBA confirm 94* and GDH-TPI counter-2 82*.
Screening COC(=O)Nc1c(-c2ccccc2)nc2ccccn12 returned Mtb betalactam inconclusive, RecA splice inh -4, Rv3671c inh 0, GDH-TPI counter-1 2, FBA Mtb inh 75*, Mtb UGM inh -2, Mtb FBA confirm 188* and GDH-TPI counter-2 140*.
`CCCOc1ccc2cc(C(=O)NCc3ccccc3)c(=O)oc2c1` gave Mtb betalactam 2, RecA splice inh -1, Rv3671c inh -4, GDH-TPI counter-1 8, FBA Mtb inh 44*, Mtb UGM inh -2, Mtb FBA confirm 50* and GDH-TPI counter-2 39*.
CN(CCOc1ccc(Cl)cc1)C(=O)c1cc(-c2ccco2)nc2ccccc12 was read as Mtb betalactam -5, RecA splice inh 19, Rv3671c inh 2, GDH-TPI counter-1 7, FBA Mtb inh 37*, Mtb UGM inh 6, Mtb FBA confirm 174* and GDH-TPI counter-2 127*.
O=C(COc1ccc(Cl)cc1Cl)NC(=S)Nc1ccc(CN2CCOCC2)cc1 was read as Mtb betalactam 8, RecA splice inh 8, Rv3671c inh 1, GDH-TPI counter-1 1, FBA Mtb inh 4 and Mtb UGM inh 0.
`COCCCNC(=S)NCCCNc1nc2cc3c(cc2cc1C#N)OCO3` gave Mtb betalactam 2, RecA splice inh -111, Rv3671c inh 5, GDH-TPI counter-1 12, FBA Mtb inh 72*, Mtb UGM inh 2, Mtb FBA confirm 15 and GDH-TPI counter-2 6.

Screens deposited in PubChem by several laboratories.
